In all, about 340,000 compounds went through this assay and about 6,200 (1.8%) were called active. Not shown: some 10% with an inconclusive outcome. Calls follow the shape of the dose curve; as a rule, active = well fitted activation curve with a large enough effect; inconclusive = small, poorly fitted or top-dose-only effect; inactive = no such curve, though single readings can be large or run the other way. The entries come from a sample that favours actives as a whole.
Experiment: A quantitative high throughput screen for small molecules that induce DNA re-replication in SW480 colon adenocarcinoma cells. Also: nearly all actives have a fitted effect of over 55% in size. As to re-replication activation: % of control where 0% means no effect.
Conditions: Hoechst DNA content imaging, 48 h; series mostly up to 46.1 µM; re-replication activation: at the top concentration
Procedure, shortened: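 Treated cells incubate 48 hr (37 C, 5% CO2), are stained 40 min with Hoechst, and nuclear fluorescence is enumerated; a rise in nuclei with high DNA signal marks re-replication.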
Potency is read from the fitted curve at half-maximal effect.

Structure (SMILES) | re-replication activation | Potency
CCc1c(Nc2ccccc2C)nc(N)[nH]c1=O | -0.657% (inactive) | 
COc1ccc(Nc2cc(=O)oc3ccccc23)cc1 |  | 5.17 µM (active)
NC(=O)c1ccc(N2CCCC2)nc1 | -1.87% (inactive) | 
CCOc1ccccc1NC(=O)Cn1nnc(C(=O)NCc2cccs2)c1N |  | 0.146 µM (active)
N#CCCN(C(=O)COC(=O)c1ccc2c(c1)OCCO2)c1ccccc1 | -1.2% (inactive) | 
CCc1nnc(NC(=O)CCCSc2nc3ccccc3[nH]2)s1 | -4.91% (inactive) | 
Cc1nnc(N/N=C/c2ccccn2)[nH]c1=O |  | 1.3 µM (active)
C=CCC[C@@H](Cc1ccc(F)cc1)C(=O)OC[C@@H](C)NC(=O)[C@H](CC=C)CC(=O)N(CCO)Cc1ccccc1 | -0.963% (inactive) | 
CCOc1ccc(-n2c(SCC(=O)OC)nc3sc4c(c3c2=O)CCN(C)C4)cc1 | -10.5% (inactive) | 
CC(C)Cn1cnc2c(SCc3ccc(Cl)cc3)nc(N)nc21 | -9.4% (inactive) | 
CC(C(=O)NC1CCS(=O)(=O)C1)N1C(=O)/C(=C/c2ccc(Cl)cc2)SC1=S (stereo not drawn) | 0.287% (inactive) | 
CCN(c1ccccc1)S(=O)(=O)c1ccc(C(=O)Nc2ccccc2OC)cc1 | 9.42% (inactive) | 
CC(C)(C)OC(=O)NNc1c2ccccc2nc2ccccc12 | 18.8% (inactive) | 
O=[N+]([O-])c1ccc(N2CCOCC2)cc1 | -3.05% (inactive) | 
c1ccc2c(c1)OC1OC2Oc2ccccc21 | -5.45% (inactive) | 
COc1cccc2oc(CCc3ccccc3)cc(=O)c12 | -9.95% (inactive) | 
O=C(NCc1cccs1)c1cc(-c2ccccn2)nc2ccc(Br)cc12 | 5.04% (inactive) | 
Cc1ccc2nc3c(cc(C(=O)NCCc4ccccc4)c(=N)n3CC3CCCO3)c(=O)n2c1 (stereo not drawn) |  | 11.6 µM (active)
O=C1c2cccc3c([N+](=O)[O-])ccc(c23)C(=O)N1CC1CCCO1 (stereo not drawn) |  | 5.8 µM (active)
O=c1oc2ccccc2cc1-c1cn(-c2ccccc2)c(=S)[nH]1 |  | 9.2 µM (active)
C[n+]1cccc(C(=O)O)c1 | -9.96% (inactive) | 
CC1CCN(C2=NC(=O)/C(=C/c3ccc(O)cc3)S2)CC1 | -2.45% (inactive) | 
Cc1ccc(C(=O)NCC(c2cccs2)N(C)C)cc1S(=O)(=O)N1CCOCC1 (stereo not drawn) | 2.33% (inactive) | 
C=CC[C@@H](CC(=O)N[C@@H](CO)Cc1ccccc1)C(=O)NCCOC(=O)[C@@H](CC=C)CC(=O)OC(C)(C)C | -9.33% (inactive) | 
COc1ccc(Nc2cc(C)nc(-n3nc(C)cc3C)n2)cc1 |  | 7.31 µM (active)

Structure (SMILES) | re-replication activation | Potency
COc1ccc(C(=O)Nc2cccc(/C=C(/CCC(=O)O)c3nc4ccccc4s3)c2)cc1 | -7.51% (inactive) | 
NS(=O)(=O)c1ccc(CCNC(=O)c2ccc(Cl)c(S(=O)(=O)N3CCCCCC3)c2)cc1 | 0.904% (inactive) | 
O=C(Nc1ccc(N2CCOCC2)cc1)c1cccc(S(=O)(=O)N2CCOCC2)c1 | 3.61% (inactive) | 
Cc1nc(Cl)cc(N/N=C/c2ccccc2)n1 | -0.738% (inactive) | 
Cc1ccc(S(=O)(=O)NC2CCCCCC2)cc1 | 1.2% (inactive) | 
Cc1nc(N)sc1-c1ccccc1 | -0.764% (inactive) | 
Cc1cc(C(=O)N/N=C/c2ccc(N3CCOCC3)cc2)c(C)o1 | 8.47% (inactive) | 
CC(=O)Nc1ccc(C(=O)Nc2cc(S(=O)(=O)N3CCOCC3)ccc2N2CCOCC2)cc1 | -2.34% (inactive) | 
COc1cc(OC)cc(C(=O)NCC(=O)OCC(=O)NC(C)CCc2ccccc2)c1 (stereo not drawn) | -29.4% (inactive) | 
C[C@H](NC(=O)OC(C)(C)C)c1nnc(SCC(=O)Nc2ccc(Br)cc2)o1 | -0.601% (inactive) | 
CN1CCC(N(C)C(=O)c2ccc(Cl)c(S(=O)(=O)Nc3ccc(Cl)cc3)c2)CC1 | -14.4% (inactive) | 
Cc1cccc(CSc2nnc(NC(=O)CSc3nnc(C)s3)s2)c1 | 4.63% (inactive) | 
CCOc1ccccc1N1CCN(C(=O)c2ccc3[nH]c(C)c(C)c3c2)CC1 |  | 18.4 µM (active)
O=C(COC(=O)Cc1ccc([N+](=O)[O-])cc1)NC1CCCCCC1 | -5.69% (inactive) | 
CC(=O)N1CCc2ccc(N)cc21 | 0.538% (inactive) | 
CCOC(=O)c1ccccc1OC(=O)Oc1ccccc1C(=O)OCC | -5.07% (inactive) | 
COc1cc(OC)cc(-c2cc3ccc(F)cc3cn2)c1 | 17.7% (inactive) | 
CNC(=S)NNC(=O)c1oc2nc(-c3ccccc3)cc(-c3ccco3)c2c1N |  | 14.6 µM (active)
COc1ccc(/C=N/NC(=O)c2cc(-c3cccc(C)c3)nc3ccccc23)cc1O | -2.6% (inactive) | 
CCCSC(=S)NC1CCS(=O)(=O)C1 (stereo not drawn) |  | 16.4 µM (active)
c1ccc(CNc2ncnc3[nH]ncc23)cc1 | 4.58% (inactive) | 
O=S(=O)(Cc1ccc(Cl)cc1Cl)c1ccc(Cl)cc1 |  | 1.3 µM (active)
O=C(Nc1cccc(-c2cscn2)c1)C1CCN(Cc2ccsc2)CC1 | -1.44% (inactive) | 
Cc1c(C(=O)Nc2ccccn2)oc2ccc(Br)cc12 | -1.8% (inactive) | 
COc1cc(/C=N/NC(=O)c2cc(-c3ccccc3C)nc3ccccc23)cc(OC)c1O | -14.1% (inactive) | 

Structure (SMILES) | re-replication activation | Potency
CCCCCCCCNS(=O)(=O)CCNC1CCCCC1 | -37.2% (inactive) | 
N#Cc1nc(-c2cccc3ccccc23)oc1N | 0.402% (inactive) | 
CCC(CO)Oc1cc(NCc2ccccc2)c2ncn(C3CCCC3)c2c1 (stereo not drawn) | 5.67% (inactive) | 
O=[N+]([O-])c1ccc(N=NNc2ccc([N+](=O)[O-])cc2)cc1 | -1.61% (inactive) | 
Cc1ccc(O)c(-c2cc(C(=O)Nc3c(C)n(C)n(-c4ccccc4)c3=O)[nH]n2)c1 |  | 0.058 µM (active)
COc1ccc(CNCCCn2cnc3c(OCc4ccccc4)ncnc32)cc1 | -0.249% (inactive) | 
CC(C)(C)OC(=O)C[C@H]1C/C=C\C[C@@H](CC(=O)N[C@H](CO)Cc2ccccc2)C(=O)NC[C@@H](c2ccccc2)OC1=O | -9.13% (inactive) | 
C=CCn1c(=O)n(C)c2c(=O)n(C)c(=O)n(C)c21 | -9.28% (inactive) | 
Cn1cc(C(=O)c2ccc(Cl)cc2Cl)cc1C(=O)NN | -5.57% (inactive) | 
O=C(Nc1ccc2c(c1)OCO2)C1CC1(Cl)Cl (stereo not drawn) | -4.89% (inactive) | 
O=C(NCc1ccc2c(c1)OCO2)c1cc([N+](=O)[O-])ccc1N1CCOCC1 |  | 7.31 µM (active)
CCCC1=Nc2cc(C(=O)NCc3ccco3)ccc2Sc2ccccc21 |  | 5.17 µM (active)
O=C(/C=C/c1ccc(N2CCOCC2)cc1)c1ccccc1 | -2.13% (inactive) | 
Nc1cc(=O)n(Cc2ccccc2)c(=O)n1Cc1ccccc1 | 0.57% (inactive) | 
N=C1c2ccccc2-c2ccccc21 | -2.91% (inactive) | 
COc1ccccc1NC(=O)C1=C(C)Nc2nc3ccccc3n2C1c1cccs1 (stereo not drawn) |  | 4.11 µM (active)
O=C(O)C(=Cc1ccccc1[N+](=O)[O-])c1ccccc1 | -4% (inactive) | 
CCCC(O)(c1ccccc1)C(c1ccccc1)c1ccccn1 (stereo not drawn) | -10.4% (inactive) | 
Cc1ccccc1-c1nc(C#N)c(NCc2ccco2)o1 | 0.177% (inactive) | 
Cc1cccc(C)c1NC(=O)C(Cl)C(=O)c1ccccc1 (stereo not drawn) |  | 16.4 µM (active)
CC(=O)Nc1ccc(NC(=O)COc2ncnc3ccccc23)cc1 | -0.239% (inactive) | 
COc1ccc(C(=O)N[C@H](C(=O)NCc2ccccc2)C(C)C)cc1 | -9.23% (inactive) | 
S=C(Nc1ccccc1)Nc1ccc2ccccc2c1 | 0.33% (inactive) | 
CCOC(=O)[C@@H]1[C@H]2COc3ccc(Br)cc3[C@H]2N2C(=O)N(c3ccc(C)cc3)C(=O)[C@@]12C | -2.23% (inactive) | 
Cn1c(N)c(C(=O)COC(=O)c2ccc3ccccc3c2)c(=O)n(C)c1=O | -2.62% (inactive) | 

Structure (SMILES) | re-replication activation | Potency
CCCCOc1ccc(C(=O)NN2CCN(C)CC2)cc1 | 3.08% (inactive) | 
Nn1c(SCC(=O)Nc2ccc3c(c2)CCC3)nnc1C1CC1 | -5.39% (inactive) | 
C/C=C/c1ccc(OCC(=O)NNC(=O)CN(C)S(=O)(=O)c2ccc(C)cc2)c(OC)c1 | -2.13% (inactive) | 
CNC[C@H]1Oc2c(NC(=O)C3CCCCC3)cccc2C(=O)N([C@H](C)CO)C[C@@H]1C | 4.46% [at 9.22 µM] (inactive) | 
O=C(OCC(=O)N1CCN(c2ccccc2)CC1)c1ccc([N+](=O)[O-])s1 | 11.2% (inactive) | 
Cc1cc(C)c(C=NNc2nc3c([nH]2)c(=O)n(C)c(=O)n3C)c(C)c1 | 19.5% (inactive) | 
COCC(C)n1c(SCc2ccc(C(=O)OC)o2)nc2ccccc2c1=O (stereo not drawn) |  | 18.4 µM (active)
O=C(NCCCN1CCOCC1)c1cn(-c2ccccc2)nc1-c1ccc(F)cc1 | -5.03% (inactive) | 
COc1cc(/C=C/CNC[C@H]2O[C@@H](n3cnc(C(N)=O)n3)[C@H](O)[C@@H]2O)ccc1O | 1.29% (inactive) | 
Cc1cccn2c(=O)c3cc(C(=O)N4COCC4(C)C)n(C)c3nc12 | -3.11% (inactive) | 
Cc1ccn(CCC(=O)N2c3ccccc3CC2C)n1 (stereo not drawn) | 3.35% (inactive) | 
CC1CCC(NC(=O)C2c3ccccc3C(=O)N2Cc2ccc3c(c2)OCO3)CC1 (stereo not drawn) | -8.21% (inactive) | 
CN(C)/C=C/C(=O)c1cnc2sccn2c1=O | -1.67% (inactive) | 
O=C(O)c1cccc(N2C(=O)Nc3ccccc3N2O)c1 | -10.1% (inactive) | 
Cc1ccc(S(=O)(=O)Nc2ccc(F)c(S(=O)(=O)N3CCOCC3)c2)cc1 | 2.24% (inactive) | 
c1ccc(C(=NNc2nc3ccccc3s2)c2ccccn2)cc1 |  | 0.259 µM (active)
N#CCc1c(C#N)c(N)nc(N2CCCC2)c1C#N |  | 14.6 µM (active)
COc1ccc(O)c(C=Nc2cc(C)on2)c1 | 24.5% (inactive) | 
O=C(NCC1(N2CCCCC2)CCCCC1)c1cccc(S(=O)(=O)Nc2ccccc2Cl)c1 | 6.46% (inactive) | 
O=C(NNC(=O)c1ccc2ccccc2c1)c1ccc(Cl)cc1 | 0.538% (inactive) | 
Cc1ccccc1N1CCN(C(=O)c2cccnc2)CC1 | 16.6% (inactive) | 
O=C(NN=CC=Cc1ccccc1)C(O)C(O)C(=O)NN=CC=Cc1ccccc1 (stereo not drawn) | 1.81% (inactive) | 
O=C(COc1ccccc1F)NNC(=O)c1cc(Br)ccc1Cl | 6.76% (inactive) | 
